Bioassay records as filed in PubChem BioAssay.
Compounds with a hit are over-represented: about 1.2% of the library has one in this group of screens.
GSH bead fluor – compound fluoresces at 488/530 nm on GSH beads; GSH beads flow cytometry, compound fluorescence 488/530 nm; hits give high values; fluorescence (KMESF) at 10 µM; 190,000 compounds, 0.25% hits; in the data active = fluorescence above about 89;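 note: glutathione beads carrying GST-tagged Bcl family fusion proteins plus one bare bead set; values are compound well signal with DMSO vehicle wells as background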
Avidin fluor – compound fluoresces at 488/530 nm on avidin beads; compound fluorescence 488/530 nm, flow cytometry; hits give high values; fluorescence (KMESF) at 10 µM; 220,000 compounds, 0.38% hits; AID 1775; in the data active = fluorescence above about 47
RGS16-Gao HTS – regulators of human RGS16-Galphao interaction. O15492+P09471. bead-based flow cytometry RGS16-Galphao binding, fluorescence; actives lie on both sides. binding response (% of control), % at 10 µM. 220,000 compounds, 0.38% hits;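 note: Galphao activated by GDP with aluminum fluoride before binding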
RGS4-Gao reg – modulates binding of RGS4 to human Galphao; binding response (% of control), % at 10 µM; Multiplexed bead flow cytometry; actives lie on both sides; AID 1415; P09471; 220,000 compounds, 0.33% hits; in the data active = binding response below about 49% or above about 150%; inactive = in between;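 note: fluorescent Galphao activated with aluminum fluoride binding bead-coupled RGS4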
Target sequence (P09471 whole entry, looked up): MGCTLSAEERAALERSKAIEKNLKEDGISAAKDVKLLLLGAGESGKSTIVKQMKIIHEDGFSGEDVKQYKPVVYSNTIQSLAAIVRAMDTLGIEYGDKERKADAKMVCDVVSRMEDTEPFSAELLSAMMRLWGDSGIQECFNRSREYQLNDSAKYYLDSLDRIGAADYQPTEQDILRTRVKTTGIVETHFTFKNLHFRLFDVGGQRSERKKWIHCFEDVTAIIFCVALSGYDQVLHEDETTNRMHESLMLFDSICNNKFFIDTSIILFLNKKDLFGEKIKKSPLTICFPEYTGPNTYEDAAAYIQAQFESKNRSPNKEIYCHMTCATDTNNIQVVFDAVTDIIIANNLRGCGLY
RGS7-Gao reg – human RGS7-Galphao interaction regulation. P09471. Multiplexed bead flow cytometry, RGS7-Galphao binding; actives lie on both sides. binding response (% of control), % at 10 µM. 220,000 compounds, 0.35% hits. AID 1439; in the data active = binding response below about 49% or above about 150%; inconclusive = no clear call, values can overlap the other calls; inactive = in between;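 note: fluorescent Galphao held in activated GDP-AlF4 state binding bead-coupled RGS7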
RGS8-Gao reg – regulators of human RGS8-Galphao interaction; P09471; response (percent of control binding), % at 10 µM; multiplexed bead flow cytometry, RGS8-Galphao binding; actives lie on both sides; 220,000 compounds, 0.34% hits; AID 1423; in the data active = response below about 60% or above about 140%; inactive = in between;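 note: Galphao activated as the GDP aluminium fluoride complex binding bead-coupled RGS8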
RGS-Gao – modulates binding between human RGS4 and Galphao. shares compounds with RGS16-Gao HTS. multiplexed bead flow cytometry, RGS–Galpha-o binding. RGS4–Galpha-o binding response, % at 10 µM. 1,600 compounds, 99% hits. AID 1504;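 note: fluorescently labeled Galpha-o bound to GDP with aluminium fluoride binding biotinylated RGS beads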
Avidin counter – interferes with biotinylated probe binding to avidin beads; 1,700 tested, under 10 active; inhibition, % at 10 µM; streptavidin beads, fluorescein-biotin binding, flow cytometry; shares compounds with RGS16-Gao HTS;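 active = inhibition above 50%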;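 note: median green fluorescence of gated singlet beads compared with DMSO control wells; 0% = DMSO wells and 100% = complete loss of bead fluorescence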
RGS8-Gao confirm – RGS8-Galphao interaction regulation, single point confirmation; bead-based flow cytometry RGS8-Galphao binding, fluorescence; actives lie on both sides; 1,700 compounds, 3% hits; shares compounds with RGS16-Gao HTS; binding response (% of control), % at 10 µM; in the data active = binding response below about 72% or above about 130%; inactive = in between;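 note: Galphao activated as GDP AlF4 complex before binding bead RGS8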
RGS7-Gao confirm – confirmation of regulators of human RGS7-Galphao interaction | bead-based flow cytometry RGS7-Galphao binding; actives lie on both sides | response (percent of control binding), % at 10 µM | 1,700 compounds, 7.8% hits | shares compounds with RGS16-Gao HTS; in the data active = response below about 75% or above about 130%; inactive = in between;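 note: fluorescent Galphao activated with GDP and aluminum fluoride binding bead-coupled RGS7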
RGS16-Gao single – RGS16-Galphao interaction regulation, single point confirmation | shares compounds with RGS16-Gao HTS | bead-based flow cytometry, RGS16-Galphao binding; actives lie on both sides | response (% of control binding), % at 10 µM | 1,700 compounds, 4% hits; in the data active = response below about 74% or above about 130%; inactive = in between;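 note: Galphao activated as the GDP aluminium fluoride complex binding bead-coupled RGS16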
RGS4-Gao confirm – confirmation of regulators of human RGS4-Galphao interaction; shares compounds with RGS16-Gao HTS; RGS4-Galphao binding, multiplexed bead flow cytometry; actives lie on both sides; binding response (% of control), % at 10 µM; 1,700 compounds, 4% hits; AID 1840; in the data active = binding response below about 74% or above about 130%; inactive = in between
RGS19-Gao single – RGS19-Galphao interaction regulation, single point confirmation; shares compounds with RGS16-Gao HTS; bead-based flow cytometry RGS19-Galphao binding; actives lie on both sides; response (percent of control binding), % at 10 µM; 1,700 compounds, 5% hits; in the data active = response below about 50% or above about 160%; inactive = in between;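 note: 100% = no compound control and 0% = blank background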
Target sequence (P09471 whole entry, looked up): as above
Target sequence (P49795 whole entry, looked up): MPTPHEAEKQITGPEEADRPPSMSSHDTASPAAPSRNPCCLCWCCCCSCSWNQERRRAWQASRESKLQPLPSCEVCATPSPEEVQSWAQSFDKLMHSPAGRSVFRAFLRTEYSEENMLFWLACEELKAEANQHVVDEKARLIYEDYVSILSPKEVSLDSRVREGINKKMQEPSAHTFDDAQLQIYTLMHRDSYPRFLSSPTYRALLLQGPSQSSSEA
* hit, by the source's call; i = inactive; ? = inconclusive; · = not tested or not shown; [ ] = remark or other dose. Unless noted, the rule behind the calls is not given here.

SMILES	GSH bead fluor	Avidin fluor	RGS16-Gao HTS	RGS4-Gao reg	RGS7-Gao reg	RGS8-Gao reg	Avidin counter	RGS8-Gao confirm	RGS7-Gao confirm	RGS16-Gao single	RGS4-Gao confirm	RGS19-Gao single	others
CN(C)c1ccc(/C=C2/NC(=O)NC2=O)cc1	17	113*	i	549.2*[activator]	353.7*[activator]	145.3*[activator]	1.3	102.1	103.3	104.6	101.5	103.7
Cc1ccc([N+](=O)[O-])cc1NC(=O)Cc1ccc(F)cc1	11	·	·	·	·	·	0.8	98.5	101.5	102.1	101.6	99.4
O=C(CC1SC(=NCC2CCCO2)NC1=O)Nc1cccc2ccccc12 (configuration not stated)	9	-5	-12.1*	10.8*	-5.8*	6.6*	0.3	99.7	97.7	96.8	96.7	105.7
Cc1ccc(CNc2cnn(C34CC5CC(CC(C5)C3)C4)c(=O)c2Cl)cc1	22	-2	5.8*	0.2*	7.4*	11.1*	-0.6	99.1	94.2	97.7	92.3	100.9
O=C(CN1CCN(C(=O)c2ccco2)CC1)Nc1cccc([N+](=O)[O-])c1	14	6	82.2	102.1	99.8	97.2	·	·	·	·	·	·
Cc1occc1-c1nnc(-c2cc([N+](=O)[O-])cc([N+](=O)[O-])c2)o1	11	11	98.3	96.2	92.6	98.5	·	·	·	·	·	·
[O-][n+]1onc2c1CCC(=N/O)/C2=N\Nc1ccccc1	·	8	97.3	97.1	?	100.2	·	·	·	·	·	·
CNC(=O)c1cccc2cccc(Sc3ccccc3C(=O)O)c12	·	3	99.2	102.9	?	100.0	·	·	·	·	·	·
OCCSc1nc(-c2ccccc2)nc2c1CCC2	9	8	15.4*	95.5	88.8	80.0	0.2	99.7	94.6	100.4	100.4	108.7	RGS-Gao=95.5*
O=C(Nc1cccc(F)c1)C1CCN(C(=O)c2ccc(Cl)cc2)CC1	7	2	18.0*	74.5	83.0	69.7	-1.7	99.9	97.9	98.4	97.6	107.9	RGS-Gao=74.5*
COCCN(C(=S)Nc1ccc(C)cc1C)C(C)c1ccco1 (configuration not stated)	11	8	396.6	160.2*[activator]	142.4	164.3*[activator]	0.7	99.4	98.4	96.9	98.1	105.9
CC1CCCC(C)N1C(=O)c1cccc2c1-c1ccccc1/C2=N/O (configuration not stated)	12	143*	108.6	109.8	165.5*[activator]	101.4	0.4	97.2	98.2	99.1	98.2	101.1	RGS-Gao=109.8*
COc1ccc(OC)c(NC(=O)CSc2nnc(CNC(=O)COc3ccc(Cl)cc3)o2)c1	15	68*	117.5	105.2	159.5*[activator]	104.3	-1.9	104.2	104.5	105.7	104.3	100.1	RGS-Gao=105.2*
COc1ccc(C)cc1-n1nnnc1SCC1CCCO1 (configuration not stated)	24	2	16.5*	25.9*	20.6*	16.0*	-1.6	108.0	108.4	108.5	106.3	117.5
CS(=O)(=O)N(CCc1ccccc1)CC(=O)NCc1ccc2c(c1)OCO2	42	0	3.7*	11.1*	12.8*	13.6*	-0.2	92.9	88.3	89.6	89.8	90.2
CCCCCn1c(CN(C)Cc2ccccc2)nc2c1c(=O)n(C)c(=O)n2C	11	7	238.0*[activator]	110.5	110.5	129.0	-3.1	99.6	99.7	98.9	99.9	102.8	RGS-Gao=110.5*
CC(C)(C)NC(=O)CSc1nc(N)c(-c2ccccc2)c(=O)[nH]1	14	15	109.0	102.6	99.1	105.2	·	·	·	·	·	·
Cc1noc(C)c1CSc1ncnc2sc3c(c12)CCCCC3	21	6	96.2	96.1	96.0	96.8	·	·	·	·	·	·
COc1cc(CN2CCC(C(=O)N3CCN(c4ccccc4F)CC3)CC2)cc(OC)c1OC	35	8	102.1	99.6	98.6	100.0	·	·	·	·	·	·
COCCNC(=O)C(=O)N/N=C(\C)CC(=O)Nc1cccc(C(F)(F)F)c1	·	5	108.1	104.8	?	105.3	·	·	·	·	·	·
O=S(=O)(Nc1cccc(-c2nc3cccnc3s2)c1)c1ccc2c(c1)CCCC2	17	5	101.1	104.3	104.6	103.3	·	·	·	·	·	·
O=C(NCC1(c2ccccc2)CCCC1)C(=O)N1CCOCC1	12	12	21.4*	83.4	81.0	66.4	0.0	102.3	106.3	104.9	104.0	79.6	RGS-Gao=83.4*
O=C(C1CCN(S(=O)(=O)c2cccnc2)CC1)N1CCN(c2cccc(Cl)c2)CC1	25	1	62.4	35.4*	10.7*	26.6*	-0.9	99.2	99.2	101.0	99.1	95.1
O=C(Nc1cnccn1)Nc1ccc(Cl)cc1Cl	9	·	·	·	·	·	1.2	95.2	91.7	96.0	96.7	99.0
CCOC(=O)C1=C(C)OC(N)=C(C(=O)OCC)C1c1cccnc1 (configuration not stated)	15	25	66.5	66.7	61.7	74.4	·	·	·	·	·	·
Cc1c(NC(=O)C(C)N2C(=O)C3CCCCC3C2=O)c(=O)n(-c2ccccc2)n1C (configuration not stated)	25	9	99.0	100.0	104.9	100.4	·	·	·	·	·	·
Cc1ccc(C)n1-c1ccc(C(=O)O)cc1	12	11	72.8	65.5	39.3*	60.9	0.4	95.8	92.0	98.0	97.8	101.7	RGS-Gao=65.5*
COc1cc2c(cc1NC(=O)CSc1nnc(Cc3cccs3)n1Cc1ccco1)oc1ccccc12	13	14	101.8	98.6	99.4	99.0	·	·	·	·	·	·
N#Cc1c(-c2ccccc2)nc(SCC(=O)N(c2ccccc2)c2ccccc2)[nH]c1=O	20	3	6.4	76.7	51.1	49.7*	1.3	104.5	101.5	103.6	100.0	108.2	RGS-Gao=76.7*
COc1cc2[nH]c(=S)n(C3CC3)c(=O)c2cc1OC	12	9	101.8	103.0	?	100.1	·	·	·	·	·	·
